# MRP reversal – reversal of MRP1-mediated doxorubicin resistance, primary screen, H69AR cells, doxorubicin co-treatment; differential viability (reversal), % at 10 µM; AID 602, 2007; H69AR cells + 2 uM doxorubicin, CellTiter-Glo, 72 h; 85,000 tested, 0.04% active;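 active = viability drop by adding the cancer drug above about 55%, with treated viability meeting a 40% cutoff, limit read from the data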;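 also: viability without doxorubicin minus viability with 2 µM doxorubicin for each compound; larger differential means the compound sensitizes cells more to doxorubicin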
# MRP1 act – H69AR viability gain despite doxorubicin, primary screen, MRP-1 activator project, H69AR cells, CellTiter-Glo | 140,000 tested, 0.61% active | AID 799, 2007 | viability rescue | viability increase, % at 10 µM;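 active = viability gain under doxorubicin at or above a set limit, the compound median plus 3 SD, cut at about 4.7% in these data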;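 also: MRP-1 overexpressing cells given doxorubicin 25 µM after compound pretreatment; 18-22 h compound pretreatment then 72 h with doxorubicin before readout; 0% = doxorubicin-only wells and 100% = vehicle-treated cells without doxorubicin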
# DAT uptake mod – changed hDAT dopamine uptake under cocaine IC80, either direction, primary screen, cocaine antagonist project, cell-based, LLC-PK1 hDAT, [14C]-dopamine uptake, MLSMR | Sodium-dependent dopamine transporter (Homo sapiens), Q01959 | LLC-PK1 hDAT cells, [14C]-dopamine uptake with cocaine IC80; actives deviate in either direction | B-score at 10 µM | 110,000 tested, 1.3% active | AID 449768, 2010;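 active = Z score or B-score, a plate-position-corrected score, falls beyond the plate's 99.7% confidence bounds, in either direction; inactive = both scores lie inside the 99.7% bounds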;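 also: scored against the spread of the other compound wells on the same plate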
# Target sequence (Q01959 whole entry, looked up): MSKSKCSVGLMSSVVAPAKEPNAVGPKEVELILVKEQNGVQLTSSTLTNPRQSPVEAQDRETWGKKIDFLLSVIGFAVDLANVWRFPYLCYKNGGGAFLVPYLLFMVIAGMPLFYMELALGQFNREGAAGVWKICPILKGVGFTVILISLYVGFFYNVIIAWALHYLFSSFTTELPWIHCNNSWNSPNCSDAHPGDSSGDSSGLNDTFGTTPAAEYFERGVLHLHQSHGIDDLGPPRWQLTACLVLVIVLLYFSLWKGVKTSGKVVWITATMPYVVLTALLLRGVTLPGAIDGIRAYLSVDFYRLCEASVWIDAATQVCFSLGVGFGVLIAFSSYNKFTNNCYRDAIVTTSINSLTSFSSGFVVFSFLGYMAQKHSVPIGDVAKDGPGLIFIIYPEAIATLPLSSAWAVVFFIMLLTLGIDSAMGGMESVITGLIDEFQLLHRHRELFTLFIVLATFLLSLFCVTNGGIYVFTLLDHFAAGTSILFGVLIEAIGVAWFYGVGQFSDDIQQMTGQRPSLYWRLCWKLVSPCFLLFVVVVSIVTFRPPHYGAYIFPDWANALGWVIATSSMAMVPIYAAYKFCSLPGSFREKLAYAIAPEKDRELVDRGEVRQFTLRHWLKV
# Active calls of the source: *; / = not tested or not shown. Compounds with a hit are over-represented: about 1.5% of the library has one in this group of screens.
SMILES,MRP reversal,MRP1 act,DAT uptake mod
COc1cc(CNC(=O)c2cccc(COc3ccc(Cl)cc3)c2)cc(OC)c1,/,4.8*,/
Cc1ccc(C)c(N2CCN(C(=O)c3ccc4nc(-c5ccco5)c(-c5ccco5)nc4c3)CC2)c1,1,9.9*,0.34
CCN(CC)S(=O)(=O)c1ccc(Cc2ncc(C(F)(F)F)cc2Cl)s1,5,0,0.88
C#CCOCCOCCOCCNc1nc(N2CCN(C(=O)C(Cc3ccc(O)cc3)n3cc(C(N)CC(C)C)nn3)CC2)nc(N2CCN(C(=O)C(Cc3cc4ccccc4[nH]3)n3cc(C(N)Cc4ccc(O)cc4)nn3)CC2)n1 (centres undefined),/,/,0.5
COc1cc(NC(=S)N2CCN(C(=O)C3CCCO3)CC2)c(OC)cc1Cl (centres undefined),/,-1,/
COc1ccc(OCc2nnc(SCC(=O)N3c4ccccc4Sc4ccc(Cl)cc43)o2)cc1,/,15*,-0.82
Cn1c(=O)c2c(ncn2CC(=O)OCC(=O)Nc2cc(Cl)ccc2Cl)n(C)c1=O,/,-1,/
CN(C)CCNc1oc(COc2ccc(Cl)cc2Cl)nc1C#N,-2,-2,-0.2
O=C(O)c1ccc(CSc2ncn[nH]2)cc1,21,-2,-0.41
CCOC(=O)c1c(NC(=O)CSc2nnc(C)s2)sc2c1CCC(CC)C2 (centres undefined),17,4,2.2*
O=C(CC(c1ccccc1)c1ccco1)Nc1nccs1 (centres undefined),/,-1,/
Cc1ccc(CC2SC(=Nc3ccccc3)N(c3ccccc3)C2=O)cc1 (centres undefined),/,5.7*,/
CCOC(=O)N1CCN(C(=O)CN(c2cccc(C(F)(F)F)c2)S(C)(=O)=O)CC1,-11,-3,-8.7*
Cc1cc(C)c(NS(=O)(=O)c2ccc(NC(=O)/C=C/C(=O)O)cc2)c(C)c1,/,0,/
CCOC(=O)c1c(N2C(=O)C3C4C=CC(O4)C3C2=O)sc2c1CCCC2 (centres undefined),8,-4,/
Cc1nc(/N=C(\N)Nc2ccccc2)nc2ccccc12,-16,-4,2.5
CC(=O)c1c(C)[nH]c(C(=O)OCC(=O)N(C)C)c1C,-10,-2,-0.28
CC(C)C[C@H](N)c1cn([C@@H](Cc2ccc(O)cc2)C(=O)N2CCNCC2)nn1,/,/,-0.85
COC(=O)Nc1ccc(S(=O)(=O)Nc2ccc(C)cc2)cc1,/,0,0.47
O=C(NC1CCCC1)c1cnc2n(c1=O)CCS2,4,-4,0.16
CC(=O)Nc1ccc(NC(=O)C(Cc2ccccc2)NC(=O)C2CCC(C)CC2)cc1 (centres undefined),/,0,/
CC(C)c1ccc(/C=N/NC(=O)c2nnn(-c3nonc3N)c2CSC2=NCCS2)cc1,/,-3,/
CCOc1ccccc1NC(=S)NNS(=O)(=O)c1c(C)cc(C)cc1C,/,-2,/
O=C(OCn1nnc2ccccc2c1=O)c1ccc(N2CCOCC2)c([N+](=O)[O-])c1,/,-1,/
COCc1nnc(NC(=O)CSc2ccc(C)cc2)s1,-13,-4,-1.1
SMILES,MRP reversal,MRP1 act,DAT uptake mod
COc1ccc2c(c1)c(=O)oc1cc(OCC(=O)N3CCCC(C)C3)ccc12 (centres undefined),-8,-3,-2.5*
C=C1CCN([C@H](C(=O)NCc2ccc(Cl)c(Cl)c2)C(C)C)S(=O)(=O)c2ccccc21,/,/,0.052
CNC(=O)COc1ncnc2sc(C)c(C)c12,-6,0,-0.7
CCOC(=O)C1CCN(C(=O)c2ccc3snnc3c2)CC1,6,-2,-0.072
CCOc1cc(C(=O)Nc2ccccc2F)cc(Br)c1OCC,/,0,/
O=C(CSc1nc(C2CC2)nc2ccccc12)N1c2ccccc2Sc2ccccc21,/,0,/
O=C(Cn1c(COc2ccccc2)nc2ccccc21)Nc1cc(Cl)ccc1Cl,/,-3,/
O=C(CSc1ncn[nH]1)Nc1ccccc1-c1ccccc1,1,2,-0.03
O=C(CSc1ccccc1C(=O)O)NCc1ccc(Cl)cc1,/,-2,/
CCOc1ccc2nc(SCC#N)c(C#N)cc2c1,-9,5.0*,0.51
CC(/C=C1\SC(=S)N(CCCC(=O)Nc2ccc(C(=O)O)cc2)C1=O)=C\c1ccccc1,/,13*,/
O=C1Nc2ccccc2CCC1Sc1nnc(-c2ccc(Cl)cc2)s1 (centres undefined),26,6.6*,0.096
CCNc1cc(=O)n(C)c(=O)n1C,0,-1,-0.073
Nc1nonc1-c1noc(CCCOc2ccc(Cl)cc2Cl)n1,2,-1,-0.077
CCOC(=O)c1ccc(N2C(=O)C3CC=CCC3C2=O)cc1 (centres undefined),5,2,7.9*
CCN(CC(=O)NC(C)C)C(=O)c1ccc(S(=O)(=O)N(C)c2ccccc2OC)cc1,11,-3,-0.048
Cc1nn(Cc2c(F)c(F)c(F)c(F)c2F)c(C)c1NC(=O)c1ccc(COc2ccc(Cl)cc2Cl)o1,/,-4,/
Cn1nc(-c2ccccc2)c(C(=O)Nc2ccc(C(F)(F)F)cc2)c1Cl,/,-3,0.43
CCc1nnc(NC(=O)c2ccc(-c3cccc(C(F)(F)F)c3)o2)s1,-5,2,-7.6*
O=C(NCc1nc2ccccc2[nH]1)C1=C[C@@H](c2ccccc2)C[C@@H](OCCCCO)O1,/,/,3.2*
Cc1cc(C)c(C#N)c(Sc2nnnn2-c2ccccc2)n1,6,-1,0.98
C=C1C(=O)[C@@]23[C@H](O)C[C@@H]4C(C)(C)CC[C@H](O)[C@@]4(C)[C@@H]2CC[C@@H]1[C@H]3O,/,-4,-0.69
CC(=O)Nc1ccc(C(=O)OCC(=O)N(Cc2ccccc2)C(C)(C)C)cc1,/,0,0.15
COc1ccc(NC(=O)COC(=O)c2c3c(nc4ccccc24)CCCC3)cc1,-8,3,0.094
CC1CCCC(C)N1C(=O)CSc1nnc(COc2ccccc2)n1-c1ccccc1 (centres undefined),11,-1,-0.23
SMILES,MRP reversal,MRP1 act,DAT uptake mod
CCN(CC)S(=O)(=O)c1ccc(N=NC2=C(O)CCCC2=O)cc1,/,-3,/
Cc1c(CNC(=O)c2cnn3c2NC(c2ccc(Br)cc2)CC3C(F)(F)F)cnn1C (centres undefined),9,2,3.1*
COc1ccc2oc3cc(C)[n+]([O-])c(-c4ccc(Br)cc4)c3c2c1,/,-4,/
O=C(c1ccco1)N1CCN=C1SCc1cccc(F)c1,10,3,0.47
CCCN1CCN(CCCNC(=S)Nc2ccc(OC)cc2)CC1,/,-2,/
COC(=O)C/C=C/[C@@H](C)[C@@H](/C=N/OCC[C@@H]1C=C[C@H](OC(C)=O)[C@@H](COC(C)=O)O1)NS(=O)(=O)c1ccc(C)cc1,/,-2,/
CC(C)[C@H](NC(=O)c1ccccc1)C(=O)OCC(=O)N1CCCc2ccccc21,/,-3,/
Cc1ccc(/C(N)=N/OC(=O)C23CC4CC(CC(C4)C2)C3)cc1,/,-2,-7.1*
C[C@H]1CC[C@]2(O[C@H](CCO)C[C@@H](O)[C@@H]2O)O1,/,/,0.56
Cn1ccnc1SCc1cn2cc(Br)ccc2n1,-16,0,-8.7*
COc1ccc(NC(=O)COC(=O)c2c3c(nc4ccccc24)CCCC3)cc1Cl,/,5.3*,-1.2
C/C(=N/NC(=O)c1cc2ccccc2cc1O)C1C(=O)c2ccccc2C1=O,-5,-2,-0.57
COc1ccc(C[C@H]2CN3C(=NC[C@@H]3C(C)C)N2CCNC(=O)c2ccc(C)c(Br)c2)cc1,/,/,-3.2*
O=C(NCc1ccccc1)C1=C[C@H](c2ccc(C(F)(F)F)cc2)C[C@H](OCc2ccc(CO)cc2)O1,/,/,-0.046

# Bioassay records: PubChem BioAssay, several laboratories
